Out of some 67,000 compounds screened, about 300 (0.45%) showed an effect of 50% or more. What follows is part of a selection rich in strong results, with near analogues and random picks from the rest.
biological target: Polyketide synthase Pks13 (Mycobacterium tuberculosis (strain ATCC 25618 / H37Rv)) (UniProt I6X8D2); experiment: Mycobacterium tuberculosis Polyketide synthase 13 Thioesterase (PKS13); type: functional; set-up: scale not given: in the data most compounds retested in dose-response had high values; settings: 30 µM
Sequence (I6X8D2 whole entry): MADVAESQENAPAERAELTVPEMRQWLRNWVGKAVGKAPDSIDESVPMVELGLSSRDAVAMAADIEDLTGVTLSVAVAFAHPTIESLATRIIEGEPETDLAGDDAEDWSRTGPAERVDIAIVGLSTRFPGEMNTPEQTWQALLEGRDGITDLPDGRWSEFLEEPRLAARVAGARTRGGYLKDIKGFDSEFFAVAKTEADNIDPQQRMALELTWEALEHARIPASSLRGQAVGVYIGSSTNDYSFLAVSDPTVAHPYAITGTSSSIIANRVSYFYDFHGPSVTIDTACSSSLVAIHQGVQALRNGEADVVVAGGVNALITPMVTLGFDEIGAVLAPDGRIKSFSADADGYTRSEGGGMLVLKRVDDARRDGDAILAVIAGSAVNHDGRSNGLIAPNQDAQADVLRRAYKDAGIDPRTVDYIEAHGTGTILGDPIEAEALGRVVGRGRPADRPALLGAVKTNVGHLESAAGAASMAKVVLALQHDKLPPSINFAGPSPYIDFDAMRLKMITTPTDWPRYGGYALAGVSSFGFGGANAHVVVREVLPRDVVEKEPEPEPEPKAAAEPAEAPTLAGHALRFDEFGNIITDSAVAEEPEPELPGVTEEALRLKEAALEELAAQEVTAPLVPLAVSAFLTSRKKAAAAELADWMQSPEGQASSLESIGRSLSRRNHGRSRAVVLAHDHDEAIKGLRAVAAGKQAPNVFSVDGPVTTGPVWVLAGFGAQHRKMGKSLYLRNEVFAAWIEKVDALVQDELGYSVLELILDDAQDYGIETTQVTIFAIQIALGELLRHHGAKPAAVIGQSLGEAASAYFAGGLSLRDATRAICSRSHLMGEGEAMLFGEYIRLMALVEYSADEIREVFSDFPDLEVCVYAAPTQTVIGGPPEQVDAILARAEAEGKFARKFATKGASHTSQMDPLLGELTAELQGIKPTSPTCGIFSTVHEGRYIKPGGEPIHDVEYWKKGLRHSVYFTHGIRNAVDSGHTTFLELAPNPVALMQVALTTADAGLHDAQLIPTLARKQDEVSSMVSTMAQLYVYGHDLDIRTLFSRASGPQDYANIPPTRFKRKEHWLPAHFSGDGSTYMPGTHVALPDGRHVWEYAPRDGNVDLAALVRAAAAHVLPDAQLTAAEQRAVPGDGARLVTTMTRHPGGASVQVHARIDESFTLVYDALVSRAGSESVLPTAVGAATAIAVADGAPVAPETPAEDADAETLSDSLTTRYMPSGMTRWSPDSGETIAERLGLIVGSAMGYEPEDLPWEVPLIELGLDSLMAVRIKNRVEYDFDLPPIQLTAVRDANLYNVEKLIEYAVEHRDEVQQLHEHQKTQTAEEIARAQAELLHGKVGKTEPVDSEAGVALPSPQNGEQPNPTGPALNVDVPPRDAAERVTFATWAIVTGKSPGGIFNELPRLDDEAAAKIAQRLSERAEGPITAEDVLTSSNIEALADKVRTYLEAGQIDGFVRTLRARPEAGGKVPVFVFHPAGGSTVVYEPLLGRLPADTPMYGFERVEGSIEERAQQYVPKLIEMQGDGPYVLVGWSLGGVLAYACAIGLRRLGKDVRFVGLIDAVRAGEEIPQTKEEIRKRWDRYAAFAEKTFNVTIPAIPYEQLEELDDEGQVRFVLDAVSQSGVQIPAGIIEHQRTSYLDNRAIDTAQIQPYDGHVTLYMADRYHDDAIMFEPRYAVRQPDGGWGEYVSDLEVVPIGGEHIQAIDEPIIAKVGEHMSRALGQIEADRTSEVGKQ

SMILES | Percent Effect [%]
Clc1cccc(-c2noc(CCN3CCN(c4ccncc4)CC3)n2)c1 | -57.2
CNC(=O)[C@H]1C[C@@H]2CN(Cc3ccc(C)cc3)C[C@H]1O2 | -2.73
COc1ncccc1CN1C[C@@H]2COC[C@]2(CNS(C)(=O)=O)C1 | 1.01
N#Cc1cccc(N2CCC(CO)(CCOc3ccccc3)CC2)n1 | 128
O=C(C1CCCCC1)N1C[C@H]2CNC[C@H]2C1 | -22.2
c1ccc(COC[C@H]2CC[C@H]3[C@H](CCN3c3ncccn3)O2)nc1 | -8.11
CCc1nc(C2CCCN2C(=O)c2nccnc2N)no1 (stereo not drawn) | 29.6
O=C(c1ccccc1)N1C[C@@H]2CC[C@H](C1)N(Cc1cc(F)ccc1Cl)C2 | 3.66
COCC(=O)N1CCc2ccccc2C12CCNCC2 | -33
O=C(c1cnccn1)N1CC[C@H]2C[C@@H](c3ccncn3)O[C@@H]2C1 | -4.56
Cc1cc(CN2CC[C@@H]3[C@@H](CCC(=O)N3CCc3c[nH]cn3)C2)oc1C | -32.9
Cn1c(NCC(=O)N2CCCCC2)c(C#N)c(=O)n(C)c1=O | -9.87
CCN(CCC(F)(F)F)C(=O)Nc1cccc(N2CCOCC2)c1 | -2.57
CS(=O)(=O)CCCSc1n[nH]c(-c2ccc3c(c2)CCC3)n1 | 66.3
CCC1(CC)Cc2ccccc2-c2nc(NCCO)[nH]c(=O)c21 | -180
CC(C)C(=O)N1CC[C@@H]2[C@H](CC1)N(Cc1cccnc1)CCS2(=O)=O | -7.83
Cc1cc(C)n(-c2cncc(NCCNC(=O)C(C)(C)C)n2)n1 | 27
N#CCCCS(=O)(=O)N1CCC(CSc2ccccc2)C1 (stereo not drawn) | -31.5
CS(=O)(=O)N[C@@H]1CN(Cc2ccoc2)C[C@@H]2CCCO[C@@H]21 | -30.2
CC1CN(C(=O)c2cc(=O)[nH]c3ccc(F)cc23)CCO1 (stereo not drawn) | 6.5
CC(C)CN1C(=O)CO[C@@H]2CN(C(=O)C3CCOC3)C[C@H]21 (stereo partly drawn) | 12.2
O=C1CC(c2cccc(Cl)c2)c2snc(C(=O)O)c2N1 (stereo not drawn) | -0.952
CC(=O)N1CCC(NC(=O)c2cc(S(N)(=O)=O)ccc2C)CC1 | -0.331
Cn1nccc1NC(=O)c1cccc(CN2C[C@H]3CC[C@@H](C2)N3)c1 | -14.8
CCOc1ccc2nc(CN3CCOC(CN)C3)ccc2c1 (stereo not drawn) | 70.3
Cc1cc(CN2CCN(C(=O)C(C)C)[C@@H]3CS(=O)(=O)C[C@@H]32)ccc1F | -6.06
O=C1[C@@H]2CCN(C3CCOCC3)C[C@@H]2OCCN1Cc1cccnc1 | -7.59

SMILES | Percent Effect [%]
O=C(c1cccnc1)N1CCc2ncnc(N3CCOCC3)c2CC1 | -1.96
CCS(=O)(=O)N1CC[C@H]2OCC[C@@]2(c2nnc(C)o2)C1 | -32.8
O[C@]12CCNC[C@H]1CN(c1nccc3ccccc13)CC2 | -2.31
O=C(c1ccc(F)cc1)N1C[C@@H]2CN(c3ncccn3)C[C@@H]2C1 | -16.8
O=C(C1CC1)N1C[C@H]2CNC[C@@]2(C(=O)NCCCc2ccccc2)C1 | -27.1
O[C@]12CCNC[C@H]1CN(c1ccnc3ccccc13)CC2 | -11.7
CC(C)N(CC(N)=O)C(=O)c1cnc(-c2ccc3c(c2)OCO3)s1 | 71.9
CCOC(=O)[C@]12CCCN(Cc3cccs3)C[C@H]1CN(C(C)C)C2 | -0.678
CC(=O)N1CC[C@H]2OCC[C@@H](C(=O)Nc3cccnc3C)[C@H]2C1 | 5.14
CN(Cc1cncnc1)[C@@H]1CN(Cc2ccco2)C[C@@H]2CCCO[C@@H]21 | -4.7
Oc1cccc(CN2C[C@H]3CC[C@@H]2CN(Cc2ccc(F)cc2)C3)c1 | -36.6
Cn1ccnc1C(=O)N1C[C@@H]2CCN(c3cnccn3)C[C@@H]2C1 | 124
Cc1cc(C)c2cc(CNC3CCCCC3)c3nn(C)c(=O)n3c2c1 | 10.2
Cc1ccc(NC(C)(C)c2nnnn2-c2ccc(Cl)cc2)c(C)c1 | 43.2
Cc1cc(CN2CC[C@@H]3O[C@@H](c4nnc(C)o4)C[C@H]3C2)no1 | -7.21
O=C(C[C@@H]1COC[C@H]2CN(C(=O)c3cccnc3)C[C@@H]12)N1CCOCC1 | -5.25
CC(C)c1cc(C(F)(F)F)n2nc(CCC(=O)O)nc2n1 | 5.23
O=C(NC[C@@H]1C[C@@H]2CN(C(=O)CO)C[C@H]2O1)c1ccsc1 | -53.3
CCCNC(=O)c1cc2c(nc1O)CCC(C)C2 (stereo not drawn) | -24.6
O=C(c1ccc(-n2ccnc2)cc1)N1CCN(c2cnccn2)CC1 | 64.5
COCc1ccc(CNc2cncc(-n3cccn3)n2)cc1 | 52.2
CCc1ccc(C(O)CN2CCN(c3cccc(OC)c3)CC2)cc1 (stereo not drawn) | 56.5
CCOc1ccc(-c2ccc3c(c2)OCO3)cc1C(N)=O | -15.1
CNC(=O)c1cc2c(nc1NCC1CC1)CCN(S(C)(=O)=O)CC2 | 55.9
CCN1CCC(NC(=O)Cc2csc(C(C)(C)C)n2)CC1 | -28.7
CC1(C)OCC(CNC(=O)c2cnn(-c3cc(Cl)ccc3Cl)c2N)O1 (stereo not drawn) | -5.14
